TIM10 inh: TIM10 yeast growth inhibition; S. cerevisiae TIM10 strain growth, BacTiter-Glo luminescence, 24 h; inhibition, % at 10 µM; hit rate 1.4% among 330,000;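 active = inhibition of 40% or more at the single tested concentration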;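 note: wild-type TIM10 isogenic control strain grown at permissive 25 °C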
tim10-1 inh: inhibits growth of tim10-1 mutant yeast | inhibition, % at 20 µM | S. cerevisiae tim10-1 ts strain growth, BacTiter-Glo, 24 h | hit rate 2.2% among 330,000;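 active = inhibition of at least 40%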;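 note: mutant grown at 25 °C; 0% = DMSO wells with yeast and 100% = wells holding no yeast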
NLRP3 yeast inh: NALP3 inhibition in yeast | Yeast reconstituted NLRP3/ASC/caspase-1, beta-gal luminescence, 24 h | inhibition, % at 10 µM | hit rate 0.39% among 330,000;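 active = inhibition of 50% or more; inactive = inhibition below 50%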;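 note: plate controls were induced DMSO wells for no effect and uninduced yeast grown without galactose for full effect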
tim23-1 inh: tim23-1 yeast growth inhibition; hit rate 1.3% among 330,000; inhibition, % at 20 µM; S. cerevisiae tim23-1 growth, BacTiter-Glo luminescence, 24 h;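 active = growth inhibition of the mutant yeast at or above 50%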;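 note: temperature-sensitive mutant grown at 25 °C; plate controls were DMSO-treated mutant yeast for no effect and medium wells lacking yeast for full effect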
NALP1 yeast inh: inhibitors of NALP1 inflammasome in yeast; hit rate 0.61% among 280,000; AID 2071; inhibition, % at 10 µM; S. cerevisiae NALP1/ASC/caspase-1 growth, X-gal OD620, 72 h; in the data active = inhibition mostly above about 24%, no sharp cut-off; inactive = mostly below about 32%
tim10-1 conf: confirmation of tim10-1 mutant yeast growth inhibitors; inhibition, % at 20 µM; S. cerevisiae tim10-1 ts strain growth, BacTiter-Glo, 24 h; AID 463213; hit rate 56% among 7,400; shares compounds with tim10-1 inh;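 active = inhibition of yeast growth at or above a set limit in either of two repeat tests at 20 µM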;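 note: tim10-1 mutant grown at permissive 25 °C to find synthetic lethal compounds; 0% = DMSO yeast wells and 100% = medium wells without yeast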
* hit, by the source's call; / = not tested or not shown. Shown are actives, neighbours in structure and some others; about 4.1% of the full set was active somewhere.

SMILES | TIM10 inh | tim10-1 inh | NLRP3 yeast inh | tim23-1 inh | NALP1 yeast inh | tim10-1 conf
COc1ccc(/C(O)=C2/C(=O)C(=O)N(CCCN(C)C)C2c2ccc(C)o2)cc1Cl (stereo unspecified) | / | / | / | / | 5 | /
N#Cc1c(-c2cccs2)cc(-c2cccnc2)nc1N | 26 | 43* | 1 | 37 | -4 | 29
CCCCc1cc(=O)oc2cc(OC(C)C(=O)NCc3ccccn3)c(Cl)cc12 (stereo unspecified) | 5 | 41* | 5 | 24 | 35 | -36
COc1cc(-c2cc(=O)c3c(O)c(OC)c(OC)c(O)c3o2)ccc1O | 4 | 18 | 14 | 22 | 2 | /
O=C(CCNC(=O)c1ccccc1Cl)Nc1nc(-c2ccccc2Cl)cs1 | 1 | 40* | 6 | 28 | 24 | 20
Cc1ccc(C)c(S(=O)(=O)N2CCN(C(=O)C3CCN(c4ncnc5sc(C)c(C)c45)CC3)CC2)c1 | -70 | 47* | 8 | 41 | / | 28
Cc1ccc(C(C)C)cc1S(=O)(=O)NC1CC(C)(C)NC(C)(C)C1 | 1 | -16 | 23 | -13 | 13 | /
CCC(C)c1ccc(NC(=S)Nc2ccc(OC)c(OC)c2)cc1 (stereo unspecified) | 29 | 44* | 20 | 39 | 15 | 32*
O=c1c2cn[nH]c2nc(SCc2ccccc2F)n1-c1ccc(Br)cc1 | 23 | 42* | 8 | 39 | 27 | 23
O=C(CC1(O)C(=O)Nc2ccccc21)c1cccc(-n2cccc2)c1 (stereo unspecified) | -2 | 7 | 12 | -3 | 10 | /
Cc1c(C=O)c(C=O)c(C)n1Cc1ccccc1 | 17 | 42* | 11 | 39 | 37* | 21
COc1ccccc1C1CCN(C(=O)c2ccc(C(C)(C)C)cc2)CC1 | 27 | 41* | -6 | 42 | 8 | 33*
O=C(NCCCNc1ccc(C(F)(F)F)cc1[N+](=O)[O-])c1ccc(Cl)cc1 | -4 | 46* | 38 | 9 | -9 | -2
CCC(C(=O)Nc1nc(C)c(C(=O)OC)s1)c1ccccc1 (stereo unspecified) | 20 | 43* | 14 | 35 | -3 | 36*
Brc1cc(Br)c2ncnc(N3CCCCC3)c2c1 | 2 | 46* | -15 | 47 | -15 | 12
CCCCn1c(N)c(N(CC(C)C)C(=O)c2ccc(S(=O)(=O)N3CCCCC3)cc2)c(=O)[nH]c1=O | -1 | 3 | 3 | -1 | / | /
Cc1nc2ccccn2c1C(=O)N/N=C/c1ccccc1 | -10 | 12 | -1 | 11 | 12 | /
O=C(Nc1ccccc1)NC1CCCCNC1=O (stereo unspecified) | -3 | -6 | 7 | -8 | -6 | /
COC(=O)CN1C(=O)S/C(=C/c2ccc(N3CCCCC3)o2)C1=O | 25 | 54* | 31 | 33 | 11 | 51*
CCOc1ccc(N2C(=O)CCC2=O)cc1 | 1 | 5 | -3 | 4 | / | /
Cc1nc(-c2ccc(S(=O)(=O)Nc3ccc(S(N)(=O)=O)cc3)cc2)co1 | -1 | -3 | 12 | -22 | 19 | /
CC(C)(C)c1ccc(-c2nnc(SCCN3C(=O)c4ccccc4C3=O)o2)cc1 | 8 | 10 | 11 | 26 | 8 | /
O=C(Nc1cccc(S(=O)(=O)Nc2ccc(Cl)cc2)c1)c1cc2c(s1)CCCC2 | 23 | 40* | 1 | 25 | 28 | 16
CC(C)c1ccc(S(=O)(=O)N2CCN(C(=O)Cc3ccsc3)CC2)cc1 | 13 | 43* | 15 | 27 | / | 12
Cc1ccc(C2=Nc3cccnc3C(c3ccccc3)=NN2)cc1 | -1 | 12 | 13 | -1 | 10 | /
SMILES | TIM10 inh | tim10-1 inh | NLRP3 yeast inh | tim23-1 inh | NALP1 yeast inh | tim10-1 conf
CC1=Nc2cc(C(=O)NCc3ccco3)ccc2Sc2ccc(C)cc21 | 14 | 44* | 13 | 34 | -48 | 30
Cc1csc(NC(C)c2nc3cc(C(F)(F)F)ccc3n2CCCO)n1 (stereo unspecified) | -13 | -10 | 8 | -14 | / | /
C=CCNC(=S)N/N=C/c1ccc(N(CC)Cc2ccccc2)cc1 | 34 | 26 | 15 | 41 | 24 | /
COc1ccc(C(=O)Oc2cccc(/C=N/NC(N)=S)c2)cc1 | 15 | 29 | 24 | -21 | -22 | /
O=C(CNC(=O)c1ccc(Br)o1)NCC1COc2ccccc2O1 (stereo unspecified) | 4 | 14 | -2 | 15 | / | /
CN(C)c1ccc(/C=C/C=C2/SC(=S)N(c3ccccc3)C2=O)cc1 | 36 | 44* | 15 | 46 | 3 | 29*

From PubChem
